# IL1B secr inh – blocks inflammasome-driven IL-1 beta release; THP-1 LPS/ATP IL-1B secretion, AlphaLISA, 16 h; stronger effect = lower value; activity change, % at 57.5 µM; 360,000 compounds, 4.7% hits; AID 743279; in the data active = activity change below about -50%; inconclusive = mostly about -30% to -49%; also: % is scaled to controls: 0 for no effect and ±100 for the full control effect
#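 THP-1 cells pretreated 1 hr with compounds (up to 57.5 uM final), then stimulated with LPS (250 ng/mL final) plus ATP (1.25 mM final); secreted IL-1B measured by AlphaLISA after 16 hr, decreased signal indicating inhibition.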
# SW480 rereplic – inducers of DNA re-replication in SW480 colon cancer cells; SW480 DNA re-replication, Hoechst DNA content imaging, 48 h; Potency, µM (highest dose often 46.1 µM), without a hit: at the top dose re-replication activation, most hits filed as activators; 340,000 compounds, 1.8% hits; also: potency is read from the fitted curve at half-maximal effect; % of control where 0% means no effect; nearly all actives have a fitted effect of over 55% in size
#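 Image-based read-out: total Hoechst fluorescence of nuclei (405 nm excitation, 500-530 nm emission), with hits raising the fraction of high-intensity nuclei. SW480 colon cells incubated 48 hr with compounds at 37 C.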
# Vif-APOBEC3F blk – blocks the Vif interaction with APOBEC3F. 390,000 compounds, 0.2% hits. Potency, µM (doses to about 46.1 µM), for the others: at the top dose activity, negative = active. HeLa A3F-eYFP + Vif (tagged APOBEC3F with the HIV-1 protein that degrades it), YFP fluorescence increase. AID 602313; also: potency is read from the fitted curve at half-maximal effect; % of control where 0% means no effect; nearly all actives have a fitted effect of over 65% in size
#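 HeLa cells stably expressing A3F-eYFP plus Vif, plated and incubated overnight at 37 deg C, then exposed to compounds overnight at 37 deg C. Blocked degradation read as raised yellow fluorescence (Ex 488/Em 500-530).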
# MCF10A rerep – DNA re-replication induction in MCF 10a cells | MCF 10A DNA re-replication, Hoechst nuclear intensity, 48 h | 350,000 compounds, 2.9% hits | Potency, µM (titrated, usually from 46.1 µM), without a hit: at the top dose activity, positive = re-replication, usual class: activators | AID 624296; also: potency is read from the fitted curve at half-maximal effect; % of control where 0% means no effect; nearly all actives have a fitted effect of over 50% in size
# Giardia kill – kills Giardia lamblia; 340,000 compounds, 0.15% hits; AID 540267; activity change, % at 7.66 µM, hits read low; Giardia lamblia trophozoite viability; in the data active = activity change below about -80%; inconclusive = between about -30% and that limit;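 also: parasites exposed to compound for two days anaerobically before the ATP read; % is scaled to controls: 0 for no effect and ±100 for the full control effect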
#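 Luminescent ATP signal served as the viability read-out, measured 15-30 min after adding ATP detection reagent to trophozoites that had been incubated with compounds for 48 hrs at 37 deg C anaerobically at 100 cells/well.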
# Vif-A3G inh – blocks the Vif interaction with human APOBEC3G; Q9HC16; HeLa A3G-eYFP + Vif (tagged APOBEC3G with the HIV-1 protein that degrades it), YFP fluorescence, overnight; Potency, µM (titrated, usually from 46.1 µM), without a hit: top-dose activity, negative = active, most hits filed as inhibitors; 410,000 compounds, 0.076% hits; also: potency is read from the fitted curve at half-maximal effect; % is scaled to controls: 0 for no effect and ±100 for the full control effect; nearly all actives have a fitted effect of over 60% in size
# Target sequence (Q9HC16 whole entry, looked up): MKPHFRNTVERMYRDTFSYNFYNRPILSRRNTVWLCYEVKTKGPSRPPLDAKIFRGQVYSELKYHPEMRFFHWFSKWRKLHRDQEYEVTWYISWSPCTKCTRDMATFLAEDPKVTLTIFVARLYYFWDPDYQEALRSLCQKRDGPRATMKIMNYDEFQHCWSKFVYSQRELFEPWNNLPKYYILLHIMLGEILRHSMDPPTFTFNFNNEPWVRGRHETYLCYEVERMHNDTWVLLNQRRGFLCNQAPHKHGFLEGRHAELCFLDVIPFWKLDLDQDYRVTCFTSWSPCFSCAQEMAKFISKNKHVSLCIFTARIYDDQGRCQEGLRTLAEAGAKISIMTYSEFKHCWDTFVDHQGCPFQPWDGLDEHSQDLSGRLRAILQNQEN
#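 HeLa cells stably expressing Vif and C-terminally eYFP-tagged A3G, seeded overnight at 37 deg C, then exposed to compound by pintool overnight at 37 deg C. Rise in yellow fluorescence (Ex 488/Em 500-530, Acumen) marks blocked Vif-driven A3G degradation.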
# * = called active by the depositor; ? = inconclusive; nt = not tested or not shown; [ ] = remark or other dose. The list is not random: actives were taken first. Their share in the collection is about 6.9%. Unless noted, calls follow the shape of the dose curve; as a rule, active = well fitted curve in the direction sought with a large enough effect; inconclusive = small, poorly fitted or top-dose-only effect, or another doubt; inactive = no such curve, though single readings can be large; an effect the other way counts as inactive or inconclusive.
SMILES,IL1B secr inh,SW480 rereplic,Vif-APOBEC3F blk,MCF10A rerep,Giardia kill,Vif-A3G inh
Cc1nn(C)c(C(=O)N2CCc3ccccc32)c1Br,11,0%,0%,?,16,-6%
COc1ccc(C=NNc2ccc([N+](=O)[O-])cc2S(=O)(=O)Nc2ccccc2C(=O)O)cc1OC,5,-3%,3%,18µM*,2,3%
COc1ccc(NC(=O)c2cccc(N3CCCS3(=O)=O)c2)cc1OC,nt,nt,0%,nt,nt,-3%
COc1ccc(-c2cc3ccc(O)cc3oc2=O)cc1OC,7,10µM*,2%,?,3,-10%
Cc1cc(C)cc(NC(=O)c2ccc(CN3CCc4ccccc4C3)cc2)c1,-73*,-2%,9%,21µM*,-7,-4%
COc1cc(/C=N/N(c2ccccc2)c2ccccc2)ccc1O,?,?,?,?,-2,-2%
CCC(CC)C(=O)Nc1c(C(=O)N2CCN(c3ccccc3F)CC2)oc2ccccc12,nt,nt,-3%,nt,nt,4%
O=C(NCCC1=CCCCC1)C1CCC(CNc2nc(=S)[nH]c3ccccc23)CC1 (centres undefined),-27,10%,?,26µM*,10,-21%
CCOCCc1nn2c(=O)cc(COC(=O)C3CCCCC3)nc2s1,nt,nt,-2%,nt,nt,-2%
O=C(N/N=C/c1ccncc1)c1ccccn1,8,-7%,4%,-7%,-19,-2%
CC(C)c1ccc(/C=N/NC(=O)c2ccccn2)cc1,-53*,17%,7%,17%,-30,0%
Cc1c(C(=O)N2CCN(c3ccc(F)cc3)CC2)sc2ncnc(N3CCN(c4ccccn4)CC3)c12,-84*,-4%,1%,?,14,-6%
CCCCN(CCCC)CCCN1CC(=O)N2[C@@H](Cc3c([nH]c4ccccc34)C2(C)C)C1=O,-74*,-9%,0%,0%,17,-1%
CN1CCN(c2cc(-c3ccccc3)nc3cc(-c4ccc(F)cc4)nn23)CC1,-96*,?,-5%,?,3,-2%
CN(c1ccccc1)S(=O)(=O)c1ccc(C(=O)Nc2nnc(C3CC3)o2)cc1,-6,1%,1%,-6%,?,-2%
COc1ccccc1CCC(=O)O,nt,nt,nt,nt,nt,3%
CNC(=O)/C(C#N)=C/c1ccc(-c2ccc(Cl)cc2)o1,0,-7%,3%,-11%,-3,-2%
CCC1Oc2ccc(C)cc2N(CC(=O)NC2CCCCC2)C1=O (centres undefined),-8,-2%,3%,8%,21,-11%
CCCCCOc1ccc(NC(=O)Cc2csc(C)n2)cc1,nt,nt,0%,nt,nt,-3%
C=CCn1c(SCc2ccc(C(=O)Nc3nccs3)cc2)nnc1-c1ccc(C)c(Cl)c1,-52*,?,-12%,10µM*,3,2%
CC(C)C1C(C#N)=C(N)Oc2n[nH]c(-c3cccs3)c21 (centres undefined),-10,-6%,-4%,1%,-10,2%
CC(=O)NN1C(=O)/C(=C\c2ccc(Br)o2)SC1=S,-97*,-699%,?,?,0,?
CC(=O)Nc1cccc(C(=O)/C=C/c2ccc[nH]2)c1,-23,-44%,2%,5%,1,0%
CCOc1ccc(Nc2nc3ccccc3c3nnc(CC)n23)cc1,nt,nt,5%,nt,nt,-1%
COCCn1c(-c2ccc(-c3ccccc3Cl)o2)nc2c1c(=O)[nH]c(=O)n2CC(C)C,28,?,?,12µM*,12,-9%
SMILES,IL1B secr inh,SW480 rereplic,Vif-APOBEC3F blk,MCF10A rerep,Giardia kill,Vif-A3G inh
c1ccc(C2=Nc3ccccc3NC(c3ccccc3)C2)cc1 (centres undefined),-16,1%,-15%,-9%,-9,1%
O=C(c1c[nH]c(C(=O)C(Cl)(Cl)Cl)c1)c1ccc(F)cc1Cl,-63*,26%,-3%,9%,-10,-8%
O=C(Nc1cccc(Cl)c1)c1ccccc1,6,-58%,2%,-7%,-20,2%
Cc1ccc(NC(=O)c2cccn2-c2nnc(N3CCCCC3)s2)cc1Cl,nt,nt,-8%,nt,nt,-6%
O=C(CCC1N=C2c3ccccc3N=C(SCC(=O)Nc3ccc(F)cc3)N2C1=O)NCc1ccco1 (centres undefined),nt,nt,-2%,nt,nt,9%
CCOCCCNC(=O)c1c(NC(=O)c2cc(=O)c3cc(C)c(C)cc3o2)sc2c1CCC2,nt,nt,3%,nt,nt,-1%
CCCCNc1c(-c2ccc(-c3cccc(Cl)c3)cc2)nc2ccccn12,-26,-20%[9.22 µM],-8%,?,-14,0%
O=C(Cc1cccs1)NC1CC(=O)N(c2cccc(F)c2)C1 (centres undefined),nt,nt,-16%,nt,nt,-9%
CCOc1ccc(-n2nc3ccc(N)cc3n2)cc1,1,?,-13%,18µM*,?,-7%
O=C(O)c1ccccc1NC(=O)C(c1ccccc1)c1ccccc1,55,20%,7%,2%,0,-10%
Cc1sc(NC(=O)C2CSC3(C)CCC(=O)N23)nc1-c1ccccc1 (centres undefined),-78*,18%,5%,?,1,-4%
COc1ccccc1Nc1ncc(C(=O)N2CCN(Cc3ccc(OC)c(OC)c3OC)CC2)c2ccccc12,-73*,?,-8%,?,6,-2%
CCOC(=O)N1CCC(NC(=O)c2cnn(-c3ccc(C)cc3)c2-n2cccc2)CC1,nt,nt,-2%,nt,nt,3%
COc1ccc(C(=O)/C=C/c2ccc(OC(=O)c3cc(OC)c(OC)c(OC)c3)cc2)cc1,-83*,?,-11%,?,-18,-1%
COc1cc2c(cc1OC)CN(c1nc(CN3CCOCC3)nc3sc4c(c13)CCCC4)CC2,-66*,8%,-5%,18µM*,5,?
NC(=O)c1cc([N+](=O)[O-])c(Cl)cc1NCc1cccnc1,-77*,?,3%,?,60,6%
COc1cccc(-c2cnc(NCc3ccccc3Cl)n2C)c1,nt,nt,-20%,nt,nt,?
CCN(CC)Cc1cc(CCNC(=O)c2ccc(Cl)cc2)ccc1O,-5,12%,-9%,18%,-10,2%
Cc1ccc(C)c(N2CCN(C(=O)c3ccc4c(c3)c(C)c(C)n4C)CC2)c1,3,?,?,5.2µM*,23,1%
Cc1ccc(S(=O)(=O)Oc2ccccc2/C=N/Nc2ccc(C(=O)O)cc2)cc1,54,?,-7%,18µM*,3,?
Cc1ccc(C(=O)N/C(=C\c2ccc(-c3ccc(Cl)cc3)o2)C(=O)NCCCN(C)C)cc1,-67*,18µM*,16%,?,-18,?
FC(F)(F)c1cccc(N2CCN(Cc3nnc(-c4ccc5c(c4)OCO5)o3)CC2)c1,nt,nt,1%,nt,nt,-4%
O=C(/C(=C/c1ccncc1)n1ccnc1)c1ccc(Cl)cc1Cl,-10,-1%,-4%,3%,-11,-1%
N#CC(C(=O)NCc1ccccc1)c1nc2ccccc2nc1N1CCCC1 (centres undefined),9,?,10µM*,?,14,-1%
O=C(CCl)Nc1ccc(Oc2cnc3ccccc3n2)cc1,-104*,?,-5%,?,-24,?

# Source: PubChem
